Bioassay records deposited in PubChem by ICCB-Longwood Screening Facility, Harvard Medical School.
Only a selection was taken, and hits are over-represented in it overall.
VACV E9 pol inh: vaccinia E9 polymerase processive synthesis inhibition. normalized absorbance, % (concentration not given with the values). 46,000 tested, 0.94% active. in vitro processive DNA synthesis, absorbance read-out; active compounds read low; in the data active = normalized absorbance mostly below about 85%, no sharp cut-off; inactive = mostly above about 86%
The depositor's hits bear a star; ! = a repeat was not active.

SMILES	VACV E9 pol inh
CC(Nc1ccccc1)C(=O)Nc1cc(C(F)(F)F)ccc1Cl (stereo not drawn)	100
O=C(O)CCCC(=O)Nc1ccccc1N1CCOCC1	105
CNC(=O)CN1C(=O)/C(=C/c2ccccc2C)Sc2ccccc21	101
Oc1c(Cl)cc(Cl)cc1/C=N/c1nc2c(s1)CCCC2	97
Cc1nn(C(C)(C)C)c(OC(=O)c2ccccc2)c1Sc1ccccc1	88
O=C(CSc1nc2ccccc2s1)N1CCN(CCO)CC1	100
COc1ccc(N=Cc2ccccc2F)cc1	52*
COc1cc(NC(=O)COc2cc(C)c(Cl)c(C)c2)ccc1NC(=O)c1cc2ccccc2o1	100
CCC1Oc2ccc(C)cc2NC1=S (stereo not drawn)	96
CC(=O)n1c2ccccc2c2c(-c3ccccc3)c(N3CCOCC3)sc21	98
Nc1ccc(-c2cnc(-c3ccc(N)cc3)nc2)cc1	100
Cc1cc(-c2nc(-c3ccnn3S(=O)(=O)c3cccc(C(F)(F)F)c3)cs2)no1	101
O=S(=O)(n1nccc1-c1sccc1Cl)C(F)(F)F	104
COc1cccc(/C(O)=C2\C(=O)C(=O)N(c3ccccn3)C2c2ccccc2)c1 (stereo not drawn)	94
Brc1ccc2[nH]cc(C=Nc3ccc4c(c3)OCO4)c2c1	100
CCc1cc2c(=O)c(-c3ccccc3)coc2cc1O	98
CC(C)(C)c1cc(C(C)(C)C)n(-c2ccc(NC(=O)COCC(=O)O)cc2)n1	97
O=C(O)CN1C(=O)S/C(=C\c2ccc(Br)cc2)C1=O	94
O=C(Oc1ccc(Cl)c2cccnc12)c1cccs1	99
CCC(=O)c1cc(Cl)cc(Cl)c1O	97
CCOC(=O)c1ccc(N=C(N)SCc2ccc(Cl)cc2)cc1	65*
CCOC(=O)c1sc(Nc2ccccc2)nc1C	98
O=C(CSC1=NCCS1)Nc1ccc(Cl)cn1	101
N/N=C1\CCCc2c1[nH]c1ccc(C(=O)NN)cc21	46*
NNC(=O)c1ccc(/C=N\O)nc1	99
SMILES	VACV E9 pol inh
O=C(Cc1nc2ccccc2[nH]1)N1CCOCC1	106
COc1ccc2c(C)cc(Cl)nc2c1	91
Cc1ccc(NC(=O)CCCN2C(=O)S/C(=C/c3ccccc3)C2=O)cc1	98
CN1CCN(Cc2c3ccccc3cc3ccccc23)CC1	88
COc1ccc(-c2nc(NCCc3c[nH]c4cc(OC)ccc34)sc2C)cc1	102
O=C1/C(=C/C=C/c2ccccc2)SC(=S)N1c1cccc(F)c1	100
Cc1ccc(NC(=O)CC#N)cc1	95
O=C1NC(=O)/C(=C\C=C\c2ccccc2)S1	55*
CCN1CCCC1CNC(=O)c1c(-c2c(Cl)cccc2Cl)noc1C (stereo not drawn)	92
NC(=O)NC(=O)CC1Nc2ccccc2NC1=O (stereo not drawn)	99
Cc1ccc(-n2nnnc2-c2nc3ccccc3s2)cc1	111
CN(C(=O)c1cc(-c2cccs2)nc2ccccc12)c1ccccc1	107
O/N=C/C1=C(Cl)c2ccccc2CC1	78*
OC(CN1CCNCC1)Cn1c2ccc(Br)cc2c2cc(Br)ccc21 (stereo not drawn)	31*
O=C(O)CCc1nc2ccc(C(=O)O)cc2[nH]1	100
CC1(CN)CCCC1	98
CCCc1cc(=O)oc2cc(OC)ccc12	89
CCC(=O)N/C(N)=N\c1nc(C)c2ccccc2n1	99
Cc1ccccc1C1CC(=O)c2c(ccc3ccccc23)N1 (stereo not drawn)	99
C=CCc1cccc2cc(C(N)=O)c(=O)oc12	102
COCc1cc(C)nc2snc(Br)c12	100
OC(CN1CCN(c2cccc(Cl)c2)CC1)Cn1c2ccccc2c2ccccc21 (stereo not drawn)	100
Oc1ccccc1C1=NNC(O)(C(F)(F)F)C1 (stereo not drawn)	100
COc1ccc2[nH]c(O)c(N=O)c2c1	100
CC(C)(C)N=Cc1cc(-c2ccccc2)sc1S	99
SMILES	VACV E9 pol inh
Cc1nnc(Sc2cc(C(=O)NCCCN3CC(C)CC(C)C3)c3ccccc3n2)s1 (stereo not drawn)	69*
O=C(O)c1ccccc1Nc1cccc(C(F)(F)F)c1	85*!
Cc1ccc(-c2cc(C(=O)N3CC(C)OC(C)C3)c3ccccc3n2)cc1 (stereo not drawn)	104
O=C1/C(=C\c2ccccc2)SC(=S)N1CNc1ccccc1	94
CC(C)(C)c1cc(/C=C2\SC(=S)NC2=O)cc(C(C)(C)C)c1O	98
CC(=O)OCC1=C(C(=O)O)N2C(=O)[C@@H](NC(=O)CSc3ccncc3)[C@H]2SC1	60*
COc1ccc2c(C)cc3nncn3c2c1	78*
CC(C)c1ccc2[nH]c3c(c2c1)CCC/C3=N\O	100
NC(=NCc1ccccc1)NC(=O)c1nc(Cl)c(N)nc1N	59*!
CCCCC1CCC(C(=O)ON2C(=O)c3cccc4cccc(c34)C2=O)CC1 (stereo not drawn)	100
C[C@@]1(CO)[C@H](O)CC[C@@]2(C)[C@H]1CC[C@H]1C[C@@H]3C[C@@]12CC[C@]3(O)CO	15*
N#CC1=C(SCC(=O)Nc2ccccc2)NC(=O)CC1c1ccccc1 (stereo not drawn)	99
O=C(CSc1nnc(-c2ccncc2)o1)N1c2ccccc2Sc2ccccc21	99
O=C(O)c1cc2ccc3cccc4ccc(c1)c2c34	77*
O=C(O)CNC(=S)N(Cc1ccccc1)Cc1cccs1	88
CC(C(=O)O)N1C(=O)/C(=C/c2ccccc2Cl)SC1=S (stereo not drawn)	90
CNC(=O)Cn1cc2c(n1)CCC(C)C2 (stereo not drawn)	98
CN(C)CCNC(=O)c1cc2c(s1)-c1ccc(Cl)cc1SC2	55*
O=C(C1c2ccccc2Oc2ccccc21)N1CCCc2ccccc21	100
CCC(Sc1nc2cc(OC)c(OC)cc2c2nc(C)nn12)C(=O)NCc1ccc(C)cc1 (stereo not drawn)	102
OC(CN(Cc1ccccc1)Cc1ccccc1)Cn1c2ccccc2c2ccccc21 (stereo not drawn)	101
Cc1[nH]c2ccccc2c1C(=O)Cn1nnc(-c2cccc(C(F)(F)F)c2)n1	103
Cc1ccc(C(=O)NCc2ccc3[nH]c4c(c3c2)CCCC4)cc1C	103
Cc1ccc2c(c1)c1nc3ccccc3nc1n2CC(=O)O	75
O=C(NN1C(=O)CSC1=S)c1ccccc1	100
SMILES	VACV E9 pol inh
Cc1ccc(C2N(c3ccccc3)CCN2c2ccccc2)s1	100
CN1C(=O)/C(=C\c2ccccc2)Sc2ccc(C(=O)NC3CCCCC3)cc21	81
CCOC(=O)c1oc2ccccc2c1NC(=O)c1ccccc1	92
CCc1ccc(OCCCC(=O)Nc2ncn[nH]2)cc1	101
C=CCNC(=O)C1(O)c2ccccc2NC(=O)N1c1ccccc1 (stereo not drawn)	101
NC(=O)CCN1CCn2c1nc1ccccc12	100
c1ccc(-c2nc(N3CCCC3)nc3ccccc23)cc1	99
Cc1cc(OCC(=O)NC(Cc2c[nH]c3ccccc23)C(=O)O)cc(C)c1Cl (stereo not drawn)	60*
CCC(C)NC(=O)c1cc(C(=O)c2ccccc2)c[nH]1 (stereo not drawn)	94
CCN1CCCC1CNC(=O)c1ccc2c(c1)sc1nc(-c3cccc(OC)c3)cn12 (stereo not drawn)	47*
O=c1cc(-c2ccc(O)cc2)oc2cc(O)cc(O)c12	85*
Cc1ccc(S(=O)(=O)n2cnc3cc(C)c(C)cc32)c(C)c1	100
O=C1c2ccccc2NC(c2ccc3cccnc3c2)N1c1cccc(C(F)(F)F)c1 (stereo not drawn)	100
CNS(=O)(=O)c1ccc2[nH]c(=O)[nH]c2c1	99
CC1(C)Cc2ccccc2/C(=C/C(=O)Nc2ccccc2)N1	86*
